PubChem BioAssay (NCATS)
Records with an inconclusive call do not appear. Calls of active or inactive are those of the source. The call rests on the fitted dose curve; in most records, active means well fitted cell-killing curve with a large enough effect; inconclusive means small, poorly fitted or top-dose-only effect, or effect the other way; inactive means flat fitted curve, though single readings scatter.

Experiments:
Test in all cases: Primary qHTS to identify gynecologic anti-cancer compounds using libraries of approved drugs and bioactive compounds (AID 1345084); further: nearly all actives have a fitted effect of over 55% in size
C33A = conditions: Gynecologic cancer cell panel viability, ATPlite luminescence, 48 h; series mostly up to 57.5 µM
Outline: (§1)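 Cell viability after 48 h drug treatment, ATPlite luminescence readout; five doses.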

CASKI = conditions: Gynecologic cancer cell panel viability, ATPlite luminescence, 48 h; series mostly up to 57.5 µM
Outline: as §1

Es-2 = conditions: Gynecologic cancer cell panel viability, ATPlite luminescence, 48 h; series mostly up to 57.5 µM
Outline: as §1

HeLa = conditions: Gynecologic cancer cell panel viability, ATPlite luminescence, 48 h; series mostly up to 57.5 µM
Outline: as §1

Hek293T = conditions: Gynecologic cancer cell panel viability, ATPlite luminescence, 48 h, control line for the selectivity index; series mostly up to 57.5 µM
Outline: as §1

JEG-3 = conditions: Gynecologic cancer cell panel viability, ATPlite luminescence, 48 h; series mostly up to 57.5 µM
Outline: as §1

OV90 = conditions: Gynecologic cancer cell panel viability, ATPlite luminescence, 48 h; series mostly up to 57.5 µM
Outline: as §1

PA-1 = conditions: Gynecologic cancer cell panel viability, ATPlite luminescence, 48 h; series mostly up to 57.5 µM
Outline: as §1

SKOV3 = conditions: Gynecologic cancer cell panel viability, ATPlite luminescence, 48 h; series mostly up to 57.5 µM
Outline: as §1

Tov-21-G = conditions: Gynecologic cancer cell panel viability, ATPlite luminescence, 48 h; series mostly up to 57.5 µM
Outline: as §1

Tov112D = conditions: Gynecologic cancer cell panel viability, ATPlite luminescence, 48 h; series mostly up to 57.5 µM
Outline: as §1
On the % scale 0 is the no-effect control and ±100 the full control effect.

C=C(C)C1CCC2(C(=O)O)CCC3(C(=O)O)C(CCC4C5(C)CCC(O)C(C)(C(=O)O)C5CCC43C)C12 (stereo not drawn)
inactive: Potency (C33A) | Potency (CASKI) | Potency (Es-2) | Potency (HeLa) | Potency (Hek293T) | Potency (JEG-3) | Potency (OV90) | Potency (PA-1) | Potency (SKOV3) | Potency (Tov-21-G) | Potency (Tov112D)

COc1c2ccoc2cc2oc(CO[C@@H]3O[C@H](CO)[C@@H](O)[C@H](O)[C@H]3O)cc(=O)c12
inactive: Potency (C33A) | Potency (CASKI) | Potency (Es-2) | Potency (HeLa) | Potency (Hek293T) | Potency (JEG-3) | Potency (OV90) | Potency (PA-1) | Potency (SKOV3) | Potency (Tov-21-G) | Potency (Tov112D)

C=C1CCC[C@]2(C)CC[C@@H](C(=C)C(=O)O)[C@H](O)[C@@H]12
inactive: Potency (C33A) | Potency (CASKI) | Potency (Es-2) | Potency (HeLa) | Potency (Hek293T) | Potency (JEG-3) | Potency (OV90) | Potency (PA-1) | Potency (SKOV3) | Potency (Tov-21-G) | Potency (Tov112D)

Cn1ncnc1COc1nn2c(-c3cc(F)ccc3F)nnc2cc1C(C)(C)C
inactive: Potency (C33A) | Potency (CASKI) | Potency (Es-2) | Potency (HeLa) | Potency (Hek293T) | Potency (JEG-3) | Potency (OV90) | Potency (PA-1) | Potency (SKOV3) | Potency (Tov-21-G) | Potency (Tov112D)

C=C(C(=O)O)C1CCC2(C)CCC(O)C(C)(O)C2C1 (stereo not drawn)
inactive: Potency (C33A) | Potency (CASKI) | Potency (Es-2) | Potency (HeLa) | Potency (Hek293T) | Potency (JEG-3) | Potency (OV90) | Potency (PA-1) | Potency (SKOV3) | Potency (Tov-21-G) | Potency (Tov112D)

COc1cc(C(=O)OC[C@H]2O[C@@H](Oc3ccccc3/C=C/C(=O)O)[C@H](O)[C@@H](O)[C@@H]2O)cc(OC)c1OC
inactive: Potency (C33A) | Potency (CASKI) | Potency (Es-2) | Potency (HeLa) | Potency (Hek293T) | Potency (JEG-3) | Potency (OV90) | Potency (PA-1) | Potency (SKOV3) | Potency (Tov-21-G) | Potency (Tov112D)

NC(=O)C(CCC(F)(F)F)N(Cc1ccc(-c2ncon2)cc1F)S(=O)(=O)c1ccc(Cl)cc1 (stereo not drawn)
inactive: Potency (C33A) | Potency (CASKI) | Potency (Es-2) | Potency (HeLa) | Potency (Hek293T) | Potency (JEG-3) | Potency (OV90) | Potency (PA-1) | Potency (SKOV3) | Potency (Tov-21-G) | Potency (Tov112D)

C/C=C/c1ccc2c(c1)[C@@H](C)[C@H](c1ccc(O)cc1)O2
inactive: Potency (C33A) | Potency (CASKI) | Potency (Es-2) | Potency (HeLa) | Potency (Hek293T) | Potency (JEG-3) | Potency (OV90) | Potency (PA-1) | Potency (SKOV3) | Potency (Tov-21-G) | Potency (Tov112D)

C[C@@H]1CC[C@]2(C(=O)OC3OC(CO)C(O)C(O)C3O)CC[C@]3(C)C(=CCC4[C@@]5(C)CC[C@H](O)[C@](C)(C(=O)O)C5CC[C@]43C)C2[C@]1(C)O (stereo partly drawn)
inactive: Potency (C33A) | Potency (CASKI) | Potency (Es-2) | Potency (HeLa) | Potency (Hek293T) | Potency (JEG-3) | Potency (OV90) | Potency (PA-1) | Potency (SKOV3) | Potency (Tov-21-G) | Potency (Tov112D)

Cc1cccc(-c2[nH]c(Cc3cccc(C(N)=O)c3)nc2-c2ccc3nccnc3c2)n1
inactive: Potency (C33A) | Potency (CASKI) | Potency (Es-2) | Potency (HeLa) | Potency (Hek293T) | Potency (JEG-3) | Potency (OV90) | Potency (PA-1) | Potency (SKOV3) | Potency (Tov-21-G) | Potency (Tov112D)

CC1(C)CC[C@]2(C(=O)O[C@@H]3O[C@H](CO)[C@@H](O)[C@H](O)[C@H]3O)CC[C@]3(C)C(=CCC4[C@@]5(C)CC[C@H](O[C@@H]6O[C@H](C(=O)O)[C@@H](O)[C@H](O)[C@H]6O)[C@@](C)(CO)C5CC[C@]43C)C2C1 (stereo partly drawn)
inactive: activity change, negative = cytotoxicity (C33A) 9.39% [at 11.6 µM] | activity change, negative = cytotoxicity (CASKI) 1.03% [at 11.6 µM] | activity change, negative = cytotoxicity (Es-2) 1.13% [at 11.6 µM] | activity change, negative = cytotoxicity (HeLa) -10.8% [at 11.6 µM] | activity change, negative = cytotoxicity (Hek293T) 5.9% [at 11.6 µM] | activity change, negative = cytotoxicity (JEG-3) -2.45% [at 11.6 µM] | activity change, negative = cytotoxicity (OV90) 8.98% [at 11.6 µM] | activity change, negative = cytotoxicity (PA-1) 2.88% [at 11.6 µM] | activity change, negative = cytotoxicity (SKOV3) 0% [at 11.6 µM] | activity change, negative = cytotoxicity (Tov-21-G) 2.2% [at 11.6 µM] | activity change, negative = cytotoxicity (Tov112D) 2.24% [at 11.6 µM]

CC12CCC(=O)C=C1C(O)CC1C2C(O)CC2(C)C1CC[C@]2(O)C(=O)CO (stereo partly drawn)
inactive: activity change, negative = cytotoxicity (C33A) 4.59% [at 11.6 µM] | activity change, negative = cytotoxicity (CASKI) -0.604% [at 11.6 µM] | activity change, negative = cytotoxicity (Es-2) 1.39% [at 11.6 µM] | activity change, negative = cytotoxicity (HeLa) 6.62% [at 11.6 µM] | activity change, negative = cytotoxicity (Hek293T) 5.48% [at 11.6 µM] | activity change, negative = cytotoxicity (JEG-3) 6.5% [at 11.6 µM] | activity change, negative = cytotoxicity (OV90) 9.39% [at 11.6 µM] | activity change, negative = cytotoxicity (PA-1) -1.22% [at 11.6 µM] | activity change, negative = cytotoxicity (SKOV3) -0.607% [at 11.6 µM] | activity change, negative = cytotoxicity (Tov-21-G) -3.93% [at 11.6 µM] | activity change, negative = cytotoxicity (Tov112D) 12.3% [at 11.6 µM]

C=C1C(OC2OCC(O)C(O)C2O)CC2C(C)(C)C(O)CCC2(C)C1CC/C(C)=C\CO (stereo not drawn)
inactive: Potency (C33A) | Potency (CASKI) | Potency (Es-2) | Potency (HeLa) | Potency (Hek293T) | Potency (JEG-3) | Potency (OV90) | Potency (PA-1) | Potency (SKOV3) | Potency (Tov-21-G) | Potency (Tov112D)
